Compound activity: PubChem BioAssay, National Center for Advancing Translational Sciences (NCATS)
NTMT1 inh – blocks human N-terminal methyltransferase 1 activity | Q9BV86 | NTMT1 MTase-Glo SAH luminescence, purified enzyme | Potency, µM (titrated, usually from 114 µM), without a hit: at the highest dose activity change, negative = inhibition, hits mostly inhibitors | 2.5% of 59,000 active | AID 1645870;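 also: potency is read from the fitted curve at half-maximal effect; plate controls were DMSO vehicle for no effect and no enzyme for full effect; nearly all actives have a fitted effect of over 65% in size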
Target sequence (Q9BV86 whole entry, looked up): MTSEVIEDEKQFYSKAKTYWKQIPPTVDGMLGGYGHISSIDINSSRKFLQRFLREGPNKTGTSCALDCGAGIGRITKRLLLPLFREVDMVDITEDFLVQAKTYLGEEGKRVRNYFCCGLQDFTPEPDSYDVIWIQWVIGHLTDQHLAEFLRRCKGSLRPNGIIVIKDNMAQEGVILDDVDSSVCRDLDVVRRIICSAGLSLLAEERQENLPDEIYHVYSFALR
FH mod – Identification of activators of human fumarate hydratase by quantitative high-throughput screening; FH coupled MDH/diaphorase resazurin fluorescence, 15 min; Potency, µM (titrated, usually from 79.9 µM), without a hit: at the highest dose activity change, negative = inhibition, hits mostly inhibitors; 0.22% of 54,000 active; also: potency is read from the fitted curve at half-maximal effect; % is scaled to controls: 0 for no effect and ±100 for the full control effect; the screen sought activators but most active calls are inhibition curves; nearly all actives have a fitted effect of over 45% in size
OvCa metastasis – inhibitors of ovarian cancer cell adhesion and invasion in omental model. 0.1% of 46,000 active. SKOV3ip1-GFP adhesion/invasion on 3D omental model, fluorescence. Potency, µM (doses to about 45.8 µM), without a hit: at the highest dose activity change, negative = inhibition, hits mostly inhibitors;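 also: potency is read from the fitted curve at half-maximal effect; plate controls were DMSO wells for no effect and tomatine positive control wells for full effect; nearly all actives have a fitted effect of over 65% in size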
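Primary human omental fibroblast/mesothelial 3D culture pre-formed 48 h. SKOV3ip1-GFP cells added with compounds (0.36-46 umol/L), incubated 2 h RT/16 h 37 C, fixed; GFP cells quantified at 488/509 nm.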
GPR32 ag – agonists of human resolvin D1 receptor DRV1 (GPR32); O75388; CHO-K1 GPR32 beta-arrestin PathHunter luminescence, 90 min; zero percent set by DMSO-only wells; activation, % at 76.9 µM; 2.5% of 48,000 active;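 active = activation of at least 60% and not above a set upper limit, about 1 call in 100 departs from these limits; inconclusive = activation of 40% to 60%, or above that upper limit; inactive = activation under 40%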; also: 0% is about no effect
Target sequence (O75388 whole entry, looked up): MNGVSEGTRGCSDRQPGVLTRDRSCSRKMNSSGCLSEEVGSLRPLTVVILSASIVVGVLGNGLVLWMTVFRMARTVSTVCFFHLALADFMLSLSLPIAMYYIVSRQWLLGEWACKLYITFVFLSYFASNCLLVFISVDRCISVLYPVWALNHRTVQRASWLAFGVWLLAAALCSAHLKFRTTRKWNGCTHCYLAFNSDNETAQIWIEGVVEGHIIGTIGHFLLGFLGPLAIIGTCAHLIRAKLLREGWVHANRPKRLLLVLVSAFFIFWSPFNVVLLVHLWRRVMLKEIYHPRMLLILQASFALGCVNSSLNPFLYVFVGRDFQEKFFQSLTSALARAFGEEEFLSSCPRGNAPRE
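Beta-arrestin recruitment read-out: luminescence from complemented beta-Gal in CHO-K1 GPR32 PathHunter cells, measured 1 h after detection reagent at ambient temperature following 90 min compound exposure at 37 °C; DMSO served as basal (EC0) control.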
Numbers without * were called inactive; i = inactive; ? = inconclusive; nt = no result given; ! = a repeat was not active; [ ] = remark or other dose. Compounds with a hit are over-represented: about 3.8% of the library has one in this group of screens. Unless noted, calls follow the shape of the dose curve; as a rule, active = well fitted curve in the direction sought with a large enough effect; inconclusive = small, poorly fitted or top-dose-only effect, or another doubt; inactive = no such curve, though single readings can be large; an effect the other way counts as inactive or inconclusive.

SMILES | NTMT1 inh | FH mod | OvCa metastasis | GPR32 ag
O=C(CCCCn1c(=O)[nH]c2ccsc2c1=O)N1CCN(c2cccc(C(F)(F)F)c2)CC1 | -7% | ? | 26% | 74*
Cc1ccc(CCNC(=O)CN(c2ccc(C)cc2)S(=O)(=O)N(C)C)cc1 | 4% | -3% | 4% | 26
COc1cccc(CNC(=O)Nc2cn(CC(C)C)c(=O)c3ccccc23)c1 | -2% | ? | i | -63
Cc1ccc(S(=O)(=O)Nc2ccc(OC(F)(F)F)cc2C(=O)Nc2nc(-c3ccccc3)cs2)cc1 | -3% | nt | nt | nt
CN(C)c1ccc(O)c2c1C[C@H]1C[C@H]3[C@H](N(C)C)C(=O)C(C(N)=O)=C(O)[C@@]3(O)C(=O)C1=C2O | 79µM*! | -6%[53.3 µM] | -11% | -60
CCOc1ccccc1NC(=O)COC(=O)CC(C)(C)CC1=NS(=O)(=O)c2ccccc2N1 | 5% | -3% | -2% | 83*
CCCCc1ccc(NS(=O)(=O)c2cc3c4c(c2)CC(=O)N4CCC3)cc1 | 3% | ? | -7% | 105*
CCC(=O)C1=C(c2ccc(C)cc2)N(C(=O)CC)n2c(nnc2C2CCCCC2)S1 | -3% | -1% | -9% | -39
CCOc1ccc(CC(=O)NCCc2sc(-c3cccc(F)c3)nc2C)cc1 | -15% | -4% | ? | 69*
COc1ccc(CCNc2ncnc3onc(C)c23)c(OC)c1 | -3% | -12% | 4% | 75*
CCOC(=O)c1c(NC(=O)c2ccc(S(=O)(=O)N(CC(C)C)CC(C)C)cc2)sc2c1CCN(CC)C2 | 89µM* | -9% | -5% | 33
CCc1ccc(NC(=O)CSc2nc(C)c(C(=O)Nc3ccc(Cl)cc3)c(-c3ccc(OC)cc3)c2C#N)cc1 | 9% | -1% | 0% | 1
COc1ccccc1NC(=O)c1cc(S(=O)(=O)N2CCN(c3ccccc3Cl)CC2)ccc1F | 8% | -6% | 1% | 2
Cc1cccc(CCNC(=O)c2cc3ccccn3n2)c1 | nt | nt | i | 101*
COc1ccc(OC)c(CNC(=O)Nc2cn(CC(C)C)c(=O)c3ccccc23)c1 | -1% | 32µM*[activator] | 11% | -28
CN(Cc1ccccc1)c1ncnc2c1nc1n2CCCC1 | ? | -5% | -17% | -6
CN(CCCN1c2ccccc2CCc2ccccc21)CC(=O)c1ccc(Cl)cc1 | 32µM* | -11%[53.3 µM] | nt | 109*
CCc1ccccc1N(C)S(=O)(=O)c1ccc2[nH]cc(C(=O)NCCOC)c(=O)c2c1 | 7% | -12% | 21% | -7
Cc1cc(N2CCN(C)CC2)nc2ccc(NC(=O)Nc3ccc(Cl)cc3)cc12 | -2% | -5% | 4% | 118*
Cc1ccc(NC(=O)Cn2nc(-c3ccc(F)cc3)c3cnc4ccc(C)cc4c32)cc1 | 11% | -20% | 4% | 10
C#Cc1cccc(Nc2ncnc3cc(OCCOC)c(OCCO)cc23)c1 | 35µM* | 3%[53.3 µM] | 5% | nt
COc1ccc(OC)c2sc(N3CCN(C(=O)c4ccco4)CC3)nc12 | -8% | 9% | 3% | -9
Nc1cccc2c(N)cccc12 | 35µM* | -17% | nt | -24
COc1c/c(=C2\C=c3ccccc3=N2)[nH]/c1=C\c1[nH]c(C)cc1C | ? | 0% | nt | nt
O=C(COc1ccc2oc3c(c2c1)CCCC3)Nc1ccc(Cl)cc1 | 17% | 6% | -1% | 74*
SMILES | NTMT1 inh | FH mod | OvCa metastasis | GPR32 ag
Cc1nc(NC(=O)N2CCCC2C(N)=O)sc1-c1ccnc(C(C)(C)C(F)(F)F)c1 (stereo not drawn) | 45µM* | 5% | nt | nt
Cc1ccc(C2CC(=O)Nc3cc4c(cc32)OCCO4)cc1 (stereo not drawn) | -10% | 2% | -6% | 62*
COc1ccc(C2c3c(ncn(CCN4CCOCC4)c3=N)Oc3ccc4ccccc4c32)cc1OC (stereo not drawn) | 1% | nt | nt | nt
Cc1ccc(-n2ncc3c(NCc4ccccc4)ncnc32)cc1Cl | 5% | -2% | i | 62*
CS(=O)(=O)N1CCc2cc(C(=O)NCCc3ccccc3)ccc21 | 15% | -2% | i | 8
COc1ccc(-c2nc3scc(CCNS(=O)(=O)c4ccc(NC(C)=O)cc4)n3n2)cc1 | 1% | -9% | i | 10
COc1ccc(Nc2oc(-c3ccc(COc4cccc(C)c4)o3)nc2C#N)cc1 | 5% | -9% | -50% | 97*
CCCC(O)c1nc2ccccc2n1CCCCOc1ccc(OC)cc1 (stereo not drawn) | 6% | -15% | i | 91*
Cc1ccc(NC(=O)c2oc3ccc(S(=O)(=O)N4CCCCCC4)cc3c2C)cc1Cl | -1% | -6% | -4% | 2
CCN(C(=O)c1cn(C)c(=O)c2ccccc12)c1cccc(C)c1 | 10% | -5% | i | 21
CC1(C)CCCC2(C)c3c4c(c(=O)oc(=O)c3=CCC12)=CCC1C(C)(C)CCCC41C (stereo not drawn) | 16%[29.8 µM] | 1%[53.3 µM] | nt | nt
Cc1oc2ncn(C)c(=O)c2c1C(=O)N1CCN(c2cccc(C(F)(F)F)c2)CC1 | 5% | 5% | -4% | -6
COc1ccc(CNC(=O)CN(c2ccc(C)cc2)S(=O)(=O)c2c(C)n[nH]c2C)cc1 | 1% | -1% | 1% | -2
CCc1ccc(NC(=O)Nc2cn(C)c(=O)c3ccccc23)cc1 | ? | 32µM*[activator] | ? | -36
COc1ccc(-c2csc(=Nc3ccccc3)n2CCO)cc1F | -5% | -10% | 15% | 96*
COc1ccc(NC(=O)c2c(C)oc3ccc(O)c(CN4CCCC(C)C4)c23)cc1 (stereo not drawn) | nt | nt | 3% | 61*
C[n+]1ccc(-c2c3nc(c(-c4cc[n+](C)cc4)c4ccc([nH]4)c(-c4cc[n+](C)cc4)c4nc(c(-c5cc[n+](C)cc5)c5ccc2[nH]5)C=C4)C=C3)cc1 | 14µM* | 6% | nt | nt
CNC1CCC(N(Cc2cccc(-c3ccncc3)c2)C(=O)c2sc3c(F)ccc(F)c3c2Cl)CC1 (stereo not drawn) | 71µM*! | -4% | -4% | nt
COc1ccc(-c2nc(C)c(CCNC(=O)c3c(F)cccc3F)s2)cc1 | 5% | -4% | i | 80*
CN(C)C/C=C/C(=O)Nc1ccc(C(=O)Nc2cccc(Nc3ncc(Cl)c(-c4c[nH]c5ccccc45)n3)c2)cc1 | 50µM*! | 6% | nt | nt
CCOc1ccc(Nc2oc(-c3ccc(COc4ccc(C)cc4)o3)nc2C#N)cc1 | 5% | -2% | -17% | 67*
Cc1ccc(C(=O)NCC(c2cccs2)S(=O)(=O)c2cccs2)cc1 (stereo not drawn) | 6% | ? | -1% | 74*
CCOc1cc2ncc(C#N)c(Nc3ccc(OCc4ccccn4)c(Cl)c3)c2cc1NC(=O)/C=C/CN(C)C | ? | 2%[53.3 µM] | nt | nt
CN(C)C(=O)NC1CCC(CCN2CCN(c3cccc(Cl)c3Cl)CC2)CC1 (stereo not drawn) | 1%[12.6 µM] | 28%[13.5 µM] | nt | nt
Cc1ccc(-c2c3c(=O)n(C)c(=O)n(C)c3c3n2-c2ccccc2NC3c2ccc(C)cc2O)cc1 (stereo not drawn) | nt | nt | 3% | -1
O=C(Nc1ccc(Cl)c(Cl)c1)Nc1nnc(-c2cccnc2)s1 | 22µM* | nt | nt | nt
COC(=O)c1c(N)n(-c2ccc(OC)c(OC)c2)c2nc3ccccc3nc12 | 3% | 7% | -11% | 11
CCOc1ccc(CCNC(=O)c2ccc3c(c2)c(C)c(C)n3C)cc1 | ? | 16µM* | 3% | -8
